# Screening data from PubChem.
# TEAD-YAP block – TEAD-YAP interaction inhibition | inhibition, % at 9.12 µM | HEK-TIYL cells, TEAD-Gal4/YAP UAS-luciferase luminescence | 640,000 tested, 1.4% active; in the data active = inhibition above about 32%;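 note: 0% = median of test compound wells and 100% = reference inhibitor wells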
# GPR151 ag – human GPR151 activation. activation, % at 11.2 µM. AID 1508602. 650,000 tested, 1% active. PathHunter beta-arrestin GPR151 cells, luminescence; in the data active = activation above about 4.9%;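 note: 0% = median of compound wells and 100% = cells with positive control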
# MITF primary – blocks human microphthalmia-associated transcription factor; O75030; AlphaScreen MITF homodimerization, bead proximity signal; inhibition, % at 2.6 µM; 650,000 tested, 0.91% active; AID 1259374; in the data active = inhibition above about 50%;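 note: 0% = vehicle wells with protein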
# Target sequence (O75030 whole entry, looked up): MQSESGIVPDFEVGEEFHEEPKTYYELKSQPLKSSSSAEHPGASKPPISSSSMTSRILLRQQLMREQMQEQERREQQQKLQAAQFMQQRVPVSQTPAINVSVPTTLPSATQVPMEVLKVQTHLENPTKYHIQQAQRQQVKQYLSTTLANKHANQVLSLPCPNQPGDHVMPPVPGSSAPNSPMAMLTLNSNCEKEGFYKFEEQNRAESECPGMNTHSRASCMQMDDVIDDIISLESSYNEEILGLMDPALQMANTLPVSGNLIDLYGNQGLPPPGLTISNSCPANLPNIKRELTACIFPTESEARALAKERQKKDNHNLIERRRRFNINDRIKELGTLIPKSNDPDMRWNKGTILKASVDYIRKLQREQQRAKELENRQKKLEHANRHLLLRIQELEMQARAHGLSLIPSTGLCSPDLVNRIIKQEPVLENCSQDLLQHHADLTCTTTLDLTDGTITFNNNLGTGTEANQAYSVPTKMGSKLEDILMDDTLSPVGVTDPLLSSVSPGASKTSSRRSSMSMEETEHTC
# FBW7 act – human FBW7 E3 ligase activation, primary screen; Q969H0; AlphaScreen FBW7–phospho-cyclin E peptide binding, activator screen; 650,000 tested, 0.13% active; normalized activity (activation), % at 26.1 µM; in the data active = normalized activity above about 1.9%;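 note: purified mutant Fbw7 with reduced substrate affinity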
# * = called active by the depositor. Hits are enriched below; roughly 3.4% of the tested compounds scored in any of these assays.
SMILES,TEAD-YAP block,GPR151 ag,MITF primary,FBW7 act
Oc1ccc(-c2cnc3ccccc3n2)cc1,52*,-10,-6,0
Cc1ccc(-c2c(NCc3ccco3)c(=O)c2=O)cc1,9,1,-1,0
C=CCn1c(C)cc(C2=NNC(=Nc3ccccc3OC)SC2)c1C,72*,1,-12,0
COC(=O)c1ccc2c(=O)n(CCc3ccc(S(N)(=O)=O)cc3)c(SCC(=O)c3ccccc3)nc2c1,-5,-1,-7,0
O=C(Nc1c2c(nn1-c1ccc(Cl)cc1)CS(=O)(=O)C2)c1ccc([N+](=O)[O-])cc1,21,0,-10,0
O=C1C=C(Nc2cccc(C(=O)O)c2)c2ccccc2C1=O,2,1,3,0
CCCC(=O)NC(=S)Nc1cccc([N+](=O)[O-])c1,4,-1,-16,0
N#Cc1c(C(F)(F)F)cc(-c2cccs2)nc1SCC(=O)C12CC3CC(CC(C3)C1)C2,3,1,-8,0
CCCCC(=O)NC(c1ccccc1OC)c1ccc2cccnc2c1O (stereo not drawn),73*,1,24,-2
CCCOc1ccc(/C=C2/C(=O)ON=C2C)cc1OCC,2,-1,42,0
COc1ccc2c(c1)C(=NN=C(N)N)c1cc(OC)ccc1-2,59*,0,-11,0
CCOc1ccc(S(=O)(=O)Nc2cc(OC)ccc2OC)cc1C,52*,-1,6,0
CN1C(=O)CC(CC(=O)N2CCCCC2c2nccs2)(c2ccccc2F)C1=O (stereo not drawn),-45,0,2,0
Cc1ccccc1C1N2CC3([N+](=O)[O-])CN1CC([N+](=O)[O-])(C2)C3(C)C (stereo not drawn),-11,-1,18,0
CCCSCCCNC(=O)Cn1ncc2ccccc21,-9,0,5,0
CSc1ccc(Cl)c(C(=O)Nc2ccc(OCC(N)=O)cc2)c1,-7,0,-4,0
COc1cc(-c2nc(Nc3ccc(C)c(Cl)c3)c3ccccc3n2)cc(OC)c1OC,52*,0,1,0
COc1ccc(OC)c(NS(=O)(=O)c2ccc(-c3ccccc3)cc2)c1,35*,0,10,0
Cc1cncc2cccc(NC3CCNC3)c12 (stereo not drawn),69*,0,8,0
CC1Cc2cc(S(=O)(=O)CCC(=O)Nc3cccc(F)c3)ccc2N1C(=O)C1CC1 (stereo not drawn),8,1,-1,0
O=C(Oc1ccc(/C=C/c2ccncc2)cc1)c1ccco1,35*,-5,8,0
Cc1ccc2nc(-c3ccccc3)cc(C(=O)N3CCC(C(N)=O)CC3)c2c1,2,-1,-7,0
Cc1ccc(C2CC(c3ccc(F)cc3)=NN2c2ccccc2)o1 (stereo not drawn),-2,0,-22,1.9*
CC(C)c1nnc(C2CCN(C(=O)NCc3cccc4ccccc34)CC2)o1,-3,4,-2,2.0*
Cc1ccccc1N1C(=O)c2c(Cl)c(Cl)c(Cl)c(Cl)c2C1=O,2,-2,-1,0
SMILES,TEAD-YAP block,GPR151 ag,MITF primary,FBW7 act
Cc1cnc(NCc2ccc3c(c2)OCO3)nc1Nc1ccc2c(c1)OCO2,4,1,-1,0
Cc1n[nH]c(=O)nc1N/N=C/c1ccc(O)cc1O,42*,-6,97*,-1
COC(=O)CSc1nc2ccc(NC(C)=O)cc2s1,11,0,4,0
CCC(c1nnnn1Cc1ccccc1)N1CCN(c2ccccc2F)CC1 (stereo not drawn),-9,-1,23,0
COCc1c(C(=O)N/N=C\c2ccc(O)cc2O)nnn1-c1nonc1N,19,2,34,0
OCCNc1nc(N2CCN(c3ccccn3)CC2)nc2c1ncn2-c1ccsc1,51*,-2,13,0
CC(C)(C)c1ccc(C(=O)Nc2sc3c(c2C(=O)O)CCC3)cc1,89*,0,-1,0
CCN1CCN(C(=O)C2CCN(Cc3cc(Br)c(O)c(OC)c3)CC2)CC1,2,-1,45,0
COC(=O)c1ccc(Nc2cc(C)nc3ccc(OC)cc23)cc1,36*,-2,20,0
C=CCOc1ccc(C2/C(=C(/O)c3ccc(OC)cc3)C(=O)C(=O)N2CCCn2ccnc2)cc1 (stereo not drawn),-15,-1,13,0
c1cc(N2CCOCC2)ccc1Nc1nc(Nc2ccc(N3CCOCC3)cc2)c2ncn(C3CCCCC3)c2n1,7,-1,52*,0
COc1cc(Nc2ccnc(NCc3ccc4c(c3)OCO4)n2)cc(OC)c1OC,35*,1,2,0
